# Assay results as given in publication PMC5540273 (PLoS ONE, 2017).
# How the values were obtained:
# Settings in all cases: concentration: 1 μM, replicates: in singlicate; n = 1
# CDC2L2 = tested on: CDC2L2
# CDC2L5 = tested on: T1, CDC2L5
# T1 construct: gene CDK13
# CDK11 = tested on: T2, CDK11
# T2 construct: gene CDK19
# CDK2 = tested on: CDK2
# CDK3 = tested on: CDK3
# CDK4-cyclinD1 = tested on: CDK4-cyclinD1
# CDK4-cyclinD3 = tested on: CDK4-cyclinD3
# CDK4 = tested on: CDK4
# CDK5 = tested on: CDK5
# CDK7 = tested on: CDK7
# 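Note: KINOMEscan kinase panel screen.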
Structure (SMILES),%Inh (CDC2L2) [%],%Inh (CDC2L5) [%],%Inh (CDK11) [%],%Inh (CDK2) [%],%Inh (CDK3) [%],%Inh (CDK4-cyclinD1) [%],%Inh (CDK4-cyclinD3) [%],%Inh (CDK4) [%],%Inh (CDK5) [%],%Inh (CDK7) [%]
Nc1n[nH]c2cnc(-c3ccccc3)cc12 [SB-642124],0,0,0,0,9,23,47,27,0,22
O=C(Nc1ccccc1F)NC1CCN(c2ccnc(Nc3ccc(F)cc3)n2)CC1 [GSK1379800],34,0,9,0,0,2,0,28,0,0
Nc1ncnc2c1nc(-c1ccccc1)n2-c1ccccc1 [SKF-97293],5,48,7,12,13,21,0,21,3,41
COc1cc2c(cc1OCCN1CCNCC1)ncc1c3ccc(C#N)cc3[nH]c21,0,8,24,0,17,31,0,6,3,99.7
CCn1c(-c2nonc2N)nc2c(C#CC(C)(C)O)nc(OC[C@H](N)c3ccccc3)cc21 [GSK943949],0,2,0,0,0,0,8,0,9,5
Cl.Cl.NCC(C(=O)Nc1cc(Br)c(-c2ccnc3[nH]ccc23)s1)c1ccccc1 (centres unmarked) [GSK1269851],4,0,17,0,5,0,2,15,0,24
Cc1cccc(Nc2nc(N[C@H]3CCNC3)ncc2C(N)=O)c1.Cl [GSK2197149],74,0,0,0,0,0,1,0,0,52
c1ccc(Oc2ccc(Nc3ccnc4cc(-c5ccc(CNCCN6CCOCC6)o5)ccc34)cc2)nc1 [GW567145],5,0,1,0,0,38,0,1,0,8
Cc1ccc(C(=O)Nc2ccc(Nc3ccnc4cc(-c5nccs5)ccc34)cc2O)cc1.Cl [GW494702],0,0,0,94.4,8,39,0,43,0,9
Cn1cc(-c2ccc3c(c2)CCN3C(=O)Cc2cccc(F)c2)c2c(N)ncnc21 [GSK2603358],21,0,96.7,0,7,2,0,17,0,0
COc1ccc(CNC(=O)NC2CCN(c3ccnc(Nc4ccc(F)cc4)n3)CC2)cc1 [GSK1379788],10,0,3,0,3,0,0,20,0,0
COc1cc(Nc2nccc(N3CCC(NC(=O)c4cc5ccccc5s4)C3)n2)cc(OC)c1OC (centres unmarked) [GSK1379760],5,0,19,0,11,41,0,14,0,16
COc1cc(Nc2nccc(N3CCC(NC(=O)Nc4cccc(C(C)=O)c4)C3)n2)cc(OC)c1OC (centres unmarked) [GSK1379753],14,0,16,0,11,0,0,0,0,0
CN(C)Cc1ccc(-c2ccc3c(Nc4ccc(Oc5ccccn5)cc4)ccnc3c2)o1 [GW567148],0,0,0,0,0,0,0,25,0,62
Cc1cccc(NC(=O)Nc2ccc(Oc3ncnc4ccn(C)c34)cc2)c1,0,0,77,0,2,0,0,0,15,0
Cl.Cl.NCC(NC(=O)c1cc(-c2ccccc2)c(-c2ccnc3[nH]ccc23)s1)c1ccccc1 (centres unmarked) [GSK1321561],11,0,8,0,8,0,0,27,0,0

Structure (SMILES),%Inh (CDC2L2) [%],%Inh (CDC2L5) [%],%Inh (CDK11) [%],%Inh (CDK2) [%],%Inh (CDK3) [%],%Inh (CDK4-cyclinD1) [%],%Inh (CDK4-cyclinD3) [%],%Inh (CDK4) [%],%Inh (CDK5) [%],%Inh (CDK7) [%]
C[C@@H](Oc1cc(-n2cnc3cc(-c4ccnc(NCCS(C)(=O)=O)c4)ccc32)sc1C(N)=O)c1ccccc1Cl [GSK907232],5,0,20,13,16,0,0,0,0,0
O=C(Nc1cccc(-c2nn3ccccc3c2-c2ccnc(Nc3cccc(F)c3)n2)c1)c1c(F)ccc(F)c1Cl [GSK357952],0,0,0,0,1,0,0,53,0,0
O=C(O)C(F)(F)F.O=C(O)C(F)(F)F.O=c1[nH]ccc2nc(N[C@@H]3CCCNC3)nc(Nc3ccc(S(=O)(=O)N4CCOCC4)cc3)c12 [GSK2177277],17,0,0,88,88,98.1,99.8,62,90.8,99.6
CCc1ccc(-c2ccc3c(c2)-c2c(cnn2C)S(=O)(=O)N3C)cc1,0,20,7,0,0,3,3,0,0,6
O=C(NC1CCN(c2ccnc(Nc3ccc(F)cc3)n2)C1)c1cc2ccccc2s1 (centres unmarked) [GSK1379716],14,0,36,0,18,14,0,0,7,0
Nc1ncc(-c2cccnc2)c2scc(-c3ccc4c(c3)CCN4C(=O)Cc3ccccc3)c12 [GSK683281],8,0,45,0,21,0,0,14,9,0
COc1ccc(Nc2nccc(NCCNC(=O)c3cc4ccccc4s3)n2)cc1 [GSK1379896],1,0,10,0,5,0,0,13,0,0
COc1cccc(C2=C(Nc3ccc(Cl)c(C(=O)O)c3)C(=O)NC2=O)c1 [SB-390769],0,0,100,9,25,7,100,0,0,0
CC(C)c1nc(-c2cccc(NS(=O)(=O)c3c(F)cccc3F)c2F)c(-c2ccnc(Nc3ccc(N4CCOCC4)nc3)n2)s1 [GSK2008607],47,84,6,99.4,99.5,65,93.6,96.3,99.1,93.1
COc1cc(Nc2ncc3c(C)nc(-c4cc5ccccc5[nH]4)n3n2)cc(OC)c1OC [GW869516],8,0,1,0,31,22,0,0,0,0
Cc1ccc(S(=O)(=O)Nc2ccc(Nc3nccc(Nc4cccc5[nH]ncc45)n3)cc2)cc1 [GSK581271],0,0,0,21,17,0,0,15,0,0
Cc1ccc(C)c(NC(=O)NC2CCN(c3ccnc(Nc4ccc(F)cc4)n3)C2)c1 (centres unmarked) [GSK1379720],0,0,57,0,10,37,0,35,0,0
Oc1cc(Nc2ccnc3cc(I)ccc23)ccc1F [GW552771],0,0,10,0,0,11,0,0,0,0
O=C(Nc1cccc(Oc2ccc3nc(NC(=O)C4CC4)cn3n2)c1)c1ccccc1C(F)(F)F,14,25,1,0,21,24,0,0,0,0
CCn1c(-c2nonc2N)nc2c(C#CC(C)(C)O)ncc(OCCCCN)c21.O=C(O)C(F)(F)F.O=C(O)C(F)(F)F [GSK507274],0,0,0,3,16,0,0,0,0,0
CN(C)S(=O)(=O)c1cc(-c2ccc3nccc(-c4cccc(S(N)(=O)=O)c4)c3c2)cnc1N [GSK1669921],3,0,54,0,9,0,0,0,0,58
